# Source: PubChem BioAssay AID463205 (Broad Institute, 2010)
# In all, about 2,400 compounds went through this assay and about 20 (0.8%) were called active. Many of the other results were omitted from the sample, so actives are more common in it than they were. Values without a mark were called inactive.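 How the source made its calls: active means AC50 no more than ten times the highest tested concentration, or full inhibition at every dose giving a flat fit (cut at about 30 µM in these data); inconclusive means flat fit with activity between 30% and 70%, or poor-quality invalid fit; inactive means AC50 more than ten times the top tested dose.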
# Assay: luciferase-based ADP detection interference – biochemical, luminescence, cell-free, homogeneous, artefact control for GSK-3a inhibitor project, dose response (AID 463205);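 further: kinase-free counter-screen against the ADP-Glo detection reagents only; potency is for inhibitors that reduce the luminescence signal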
# Conditions: Cell-free ADP-Glo detection reagents, 5 uM ADP
row,SMILES,AC50
1,COC1(OC)N=C(N)C2(C#N)C(c3ccc4c(c3)OCO4)C12C#N (stereo not given),> 30 µM
2,COc1ccc(/C=C/c2nc3ccccc3n2C)cc1,14.3 µM (active)
3,CC(=O)N1CCN(c2ccccc2NC(=O)c2ccc(-c3cccc([N+](=O)[O-])c3)o2)CC1,> 30 µM
4,O=c1cc(-c2ccsc2)oc2ccccc12,> 30 µM
5,COc1ccccc1/C=N/NC(=O)c1nnn(-c2nonc2N)c1-c1cccs1,> 30 µM
6,COc1ccc(C(=O)c2sc3nc(-c4ccc(OC)cc4)ccc3c2N)cc1,> 30 µM
7,CN(C)C(=O)c1ccc(NC(=O)c2cc(-n3cnnc3)ccc2Cl)cc1,> 30 µM
8,COc1ccc(C2C3(C#N)C(N)=NC(OC)(OC)C23C#N)cc1 (stereo not given),> 30 µM
9,O=C(c1ccc(Cl)cc1)c1cnc(Nc2ccccc2)s1,> 30 µM
10,CC1=C(C(=O)OCc2ccccc2)C(c2cccc(Br)c2)NC(=O)N1 (stereo not given),> 30 µM
11,Cc1ccc(NC(=O)CSc2nnc(-c3ccncc3)o2)cc1,> 30 µM
12,Cc1nc2sc3c(c2c(=O)o1)CC(C)(C)OC3,> 30 µM
13,CCOC(=O)c1cnn(C)c1NC(=O)c1ccc(Cl)cc1Cl,> 30 µM
14,O=C(c1ccc2c3n(nc2c1)-c1ccc(Cl)cc1CO3)N1CCOCC1,> 30 µM
15,COc1ccc(C(=O)Nc2nc(C)cc(C)n2)cc1,> 30 µM
16,C/C(=N\NC(=O)c1nnn(-c2nonc2N)c1-c1ccccc1)c1cccnc1,> 30 µM
17,Cc1ccc(C)c(N2CC(C(=O)Nc3nccs3)CC2=O)c1 (stereo not given),> 30 µM
18,COc1cc(C2c3sc(=O)[nH]c3SC3C4CCC(C4)C23)ccc1O (stereo not given),> 30 µM
19,COc1ccc(-c2cn3cccnc3n2)cc1NC(=O)C(C)C,> 30 µM
20,Cc1nc2cc(-c3ccccc3)ccc2o1,> 30 µM
21,OCc1cn(-c2ccccc2)nn1,> 30 µM
22,COc1ccc(NC(=O)CN(C)C2CCCCC2)c([N+](=O)[O-])c1,> 30 µM
23,Cc1cc(NC(=O)CCSc2nc(-c3ccco3)cc(C(F)(F)F)n2)n(-c2ccccc2)n1,> 30 µM
24,CCOC(=O)N1CCc2c(sc3[nH]c(=S)[nH]c(=S)c23)C1,> 30 µM

row,SMILES,AC50
1,CCc1c(C)c(C#N)c2nc3ccccc3n2c1NCC1CCCO1 (stereo not given),> 30 µM
2,Cc1cc(NC(=O)COC(=O)c2cc(S(=O)(=O)N3CCOCC3)ccc2N2CCCCC2)no1,> 30 µM
3,Cc1nc2ncnn2c(C)c1Cc1c(Cl)cccc1Cl,> 30 µM
4,COc1ccccc1NC(=O)CSc1nnc(-c2ccccc2)o1,> 30 µM
5,CCn1c2ccccc2c2nnc(SCC(N)=O)nc21,> 30 µM
6,O=C(c1ccccc1)c1cnc(Nc2ccccc2Cl)s1,> 30 µM
7,CCN1CCN(c2nc(Nc3cccc(OC)c3)nc(N)c2[N+](=O)[O-])CC1,> 30 µM
8,CCOC(=O)c1cnc2c(C)cc(Cl)cc2c1N1CCN(C)CC1,> 30 µM
9,CCC(C)Nc1nc(N)c([N+](=O)[O-])c(N2CCCCCC2)n1 (stereo not given),> 30 µM
10,C=CC(=O)Nc1sc2c(c1C(N)=O)CCCC2,> 30 µM
11,CCOC(=O)c1sc(NC(=O)C2CC2)cc1C,> 30 µM
12,Cc1nc2ccccc2n2c(-c3ccccc3)c3c(=O)n(C)c(=O)n(C)c3c12,> 30 µM
13,O=C(NC1(C(F)(F)F)NC(=O)N(Cc2cccnc2)C1=O)c1ccncc1 (stereo not given),> 30 µM
14,O=C(N/N=C/c1cccnc1)c1cc2c(ccc3ccccc32)o1,> 30 µM
15,CN(C)c1ccc(Nc2nc(N)c3ccccc3n2)cc1,22.8 µM (active)
16,O=[N+]([O-])c1cc(S(=O)(=O)N2CCCCC2)ccc1NCCCN1CCOCC1,> 30 µM
17,COc1c2ccccc2nc2ccccc12,> 30 µM
18,CC(C)(C)C(=O)c1cnc(Nc2ccccc2Cl)s1,> 30 µM
19,CC(=O)Nc1cccc(-c2csc(Nc3ccc(C)cn3)n2)c1,> 30 µM
20,CCOc1ccc(Nc2nc(N(C)c3ccccc3)nc(N)c2[N+](=O)[O-])cc1,> 30 µM
21,CC(C)c1cc(C(N)=O)c(NC(=O)C2CCC2)s1,> 30 µM
22,Cc1nnc(SCC(=O)N2c3ccccc3CC2C)s1 (stereo not given),> 30 µM
23,Cc1nc2c(C)cccn2c1/C(O)=C1\C(=O)C(=O)N(CCN2CCOCC2)C1c1cccs1 (stereo not given),> 30 µM
24,COCCNC(=O)c1ccc(Cn2c(=S)[nH]c3cc4c(cc3c2=O)OCO4)cc1,> 30 µM

row,SMILES,AC50
1,c1cncc(-c2nc(NCC3COc4ccccc4O3)c3ccccc3n2)c1 (stereo not given),> 30 µM
2,COc1cc(/C=N/NC(=O)c2cccc(C(=O)N/N=C/c3ccc(O)c(OC)c3)n2)ccc1O,> 30 µM
3,O=C1CC(c2cccs2)CC2=C1C(c1ccccc1)n1ncnc1N2 (stereo not given),> 30 µM
4,Nc1nonc1-n1nnc(C(=O)N/N=C/c2ccncc2)c1CSc1ccc(Cl)cc1,> 30 µM
5,CC(=O)Nc1ccc(C2(c3ccc(NC(C)=O)cc3)NC(=O)c3ccccc32)cc1,> 30 µM
6,Cc1sc2ncnc(N3CCC(C(=O)Nc4ccc(C#N)cc4)CC3)c2c1C,> 30 µM
7,COc1ccc(/C=C2\Oc3cc(OCC(=O)N4CC(O)C[C@H]4C(=O)O)ccc3C2=O)cc1OC (stereo not given in full),> 30 µM
8,CCOC(=O)/C(C#N)=C/c1cn(CCC(=O)O)nc1-c1cccc(Br)c1,> 30 µM
9,COc1cccc(/C=N/n2cncn2)c1OCC#N,> 30 µM
10,COc1ccc(OC)c(/C=C2\Oc3cc(OCC(=O)N4CCC[C@H]4C(=O)O)ccc3C2=O)c1,> 30 µM
11,COCCOC(=O)c1[nH]c2c(c1C)C(=O)CC(c1cc(OC)c(OC)c(OC)c1)C2 (stereo not given),> 30 µM
12,Cc1cccc(C)c1OCC(O)CNC(C)c1ccccc1 (stereo not given),> 30 µM
13,COc1cccc(C(=O)O/N=C(\N)c2ccccn2)c1,18.9 µM (active)
14,O=C(c1ccc2c3n(nc2c1)-c1ccccc1CO3)N1CCOCC1,22.5 µM (active)
15,Nc1nc(-c2ccccc2)nc(-c2ccccc2O)n1,> 30 µM
16,COc1cc(Br)c(C2C(C#N)=C(N)Oc3n[nH]c(-c4cccnc4)c32)cc1OC (stereo not given),> 30 µM
17,CS(=O)(=O)Nc1ccc(-c2cc(/C=C3\SC(N)=NC3=O)c[nH]c2=O)cc1,> 30 µM
18,CCOC(=O)c1c(NC(=O)CN2C(=O)NC3(CCCCC3C)C2=O)sc(C)c1CC (stereo not given),> 30 µM
19,CCOc1ccc(S(=O)(=O)Nc2cccc(C(=O)NCCCn3ccnc3)c2)cc1,> 30 µM
20,COc1ccc(C(=O)NNC(=O)c2ccccn2)cc1,14.9 µM (active)
21,Nc1nccnc1C(=O)N/N=C/c1ccco1,> 30 µM
22,COc1ccc(-c2cc(C(=O)N3CCN(c4ccccc4)CC3)no2)cc1OC,> 30 µM
23,O=C(c1ccc(Cn2cnnn2)cc1)N1CCCC(Nc2ccc(F)cc2)C1 (stereo not given),> 30 µM
24,CCCOc1ccccc1NC(=O)Nc1ccccc1Cl,> 30 µM

row,SMILES,AC50
1,Cn1c(=O)c2[nH]c(N3CCOCC3)nc2n(-c2ccccc2)c1=O,> 30 µM
2,CC(=O)Nc1sc2c(c1C(N)=O)CCCC2,> 30 µM
3,COc1ccc(S(=O)(=O)Nc2c(C(=O)O)[nH]c3ccc(OC)cc23)cc1,> 30 µM
4,CC(C)=CC(=O)NCc1c(Cl)cccc1-n1cccc1,> 30 µM
5,COc1ccccc1OCC(=O)Nc1sc2c(c1C(N)=O)CCC2,> 30 µM
6,CCC/C(=N/NC(=O)c1nnn(-c2nonc2N)c1CN1CCCCC1)c1ccccc1,> 30 µM
7,O=[N+]([O-])c1cc(S(=O)(=O)c2ccc(N3CCCCC3)c([N+](=O)[O-])c2)ccc1N1CCCCC1,> 30 µM
8,CCCCOC(=O)Nc1nnc(COc2ccccc2)s1,> 30 µM
9,CCn1c2ccc(F)cc2c2nc3ccccc3nc21,> 30 µM
10,O=C(NCCCn1ccnc1)C(=O)NC1CCCCC1,> 30 µM
11,CCOC(=O)c1cnc2c(Cl)c(Cl)ccc2c1N1CCN(C)CC1,> 30 µM
12,Nc1nonc1-n1nnc(C(=O)N/N=C/c2ccc(Cl)cc2Cl)c1CN1CCOCC1,> 30 µM
13,N#Cc1c(NC(=O)CSc2n[nH]c(N)n2)oc(-c2ccccc2)c1-c1ccccc1,> 30 µM
14,Cc1cccc(/C(N)=N/OC(=O)c2ccc3c(c2)OCO3)c1,27.3 µM (active)
15,Cc1ccc(-c2cn3cccnc3n2)cc1NC(=O)c1cccs1,> 30 µM
16,Oc1ccc(-c2csc(Nc3ccccn3)n2)c(O)c1,> 30 µM
17,CCCCc1ccc(NC(=O)N[C@H](C(=O)O)C(C)CC)cc1 (stereo not given in full),> 30 µM
18,NC(=O)c1ccc(NC(=O)CSc2nnc(-c3ccc4c(c3)OCO4)o2)cc1,> 30 µM
19,COCc1c(C(=O)N/N=C\c2cccnc2)nnn1-c1nonc1N,> 30 µM
20,CC(=NCCCn1ccnc1)c1c(O)n(Cc2ccccc2)c(=O)[nH]c1=O,> 30 µM
21,COc1cc(OC)cc(C(=O)O/N=C(\N)c2ccccn2)c1,> 30 µM
22,Cc1cccc(C(=O)O/N=C(\N)c2cccc([N+](=O)[O-])c2)c1,> 30 µM
23,CC(=O)c1cccc(NC(=S)NC(=O)CC(C)C)c1,> 30 µM
